Laboratory results taken from PubChem BioAssay (NCI).
The panel holds about 83,000 compounds, 20% with a hit somewhere; the sample as a whole holds those more often.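 A percent growth of 40 corresponds to 60% growth inhibition; 0 means no net growth; -100 means all cells died. Active threshold: below 10.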 The source made the active and inactive calls.

Experiments:
Assay in all cases: NCI-60 one-dose screen, 48 h (100 = growth as untreated, 0 = no growth, -100 = all killed)
Conditions in all cases: 10 µM unless noted
SR leukemia = test system: SR leukemia
RPMI-8226 leukemia = test system: RPMI-8226 leukemia
OVCAR-8 ovarian = test system: OVCAR-8 ovarian
OVCAR-5 ovarian = test system: OVCAR-5 ovarian
OVCAR-4 ovarian = test system: OVCAR-4 ovarian
SK-OV-3 ovarian = test system: SK-OV-3 ovarian
IGROV1 ovarian = test system: IGROV1 ovarian
OVCAR-3 ovarian = test system: OVCAR-3 ovarian
NCI/ADR-RES ovarian = test system: NCI/ADR-RES ovarian
HS 578T breast = test system: HS 578T breast

Measured: growth

CCOC(=O)c1cnc2c(OC)ccc(OC)c2c1Cl
inactive: SR leukemia 115% | RPMI-8226 leukemia 100% | OVCAR-8 ovarian 101% | OVCAR-5 ovarian 109% | OVCAR-4 ovarian 113% | SK-OV-3 ovarian 100% | IGROV1 ovarian 117% | OVCAR-3 ovarian 108% | NCI/ADR-RES ovarian 110%

Cc1cc[n+](CCCC[n+]2ccc(C)cc2)cc1
inactive: SR leukemia 97.3% | RPMI-8226 leukemia 94.2% | OVCAR-8 ovarian 108% | OVCAR-5 ovarian 104% | OVCAR-4 ovarian 114% | SK-OV-3 ovarian 116% | IGROV1 ovarian 99.7% | OVCAR-3 ovarian 106% | NCI/ADR-RES ovarian 97.8%

O=C(N/N=C/c1ccccc1O)c1ccccc1O
inactive: SR leukemia 17.1% | RPMI-8226 leukemia 37.4% | OVCAR-8 ovarian 25.1% | OVCAR-5 ovarian 55.3% | OVCAR-4 ovarian 24.3% | SK-OV-3 ovarian 47.7% | IGROV1 ovarian 24.3% | OVCAR-3 ovarian 39.8% | NCI/ADR-RES ovarian 21%

OC(COc1ccccc1Cl)CN1CCN(c2ccc(Cl)cc2)CC1 (configuration not stated)
inactive: SR leukemia 92.3% | RPMI-8226 leukemia 86.6% | OVCAR-8 ovarian 104% | OVCAR-5 ovarian 81.9% | OVCAR-4 ovarian 91.7% | SK-OV-3 ovarian 114% | IGROV1 ovarian 96% | OVCAR-3 ovarian 106% | NCI/ADR-RES ovarian 115%

COc1cc(C(=O)N2CCN(C(=O)c3cc(OC)c(OCc4ccccc4)cc3N)CC2)c(N)cc1OCc1ccccc1
inactive: SR leukemia 81.2% | RPMI-8226 leukemia 179% | OVCAR-8 ovarian 106% | OVCAR-5 ovarian 103% | OVCAR-4 ovarian 103% | SK-OV-3 ovarian 111% | IGROV1 ovarian 106% | HS 578T breast 109%

CCN1CCN(Cc2ccc(NC(=O)Nc3cccc(-n4ccc5c(NC(=O)c6ccccc6)nccc54)c3)cc2C(F)(F)F)CC1
inactive: SR leukemia 64.3% | RPMI-8226 leukemia 99.1% | OVCAR-8 ovarian 91% | OVCAR-5 ovarian 101% | OVCAR-4 ovarian 95.8% | SK-OV-3 ovarian 78.3% | IGROV1 ovarian 74.8% | OVCAR-3 ovarian 57.3% | NCI/ADR-RES ovarian 92.1%

COc1ccc(C2=NN(C(=O)COc3ccc(Cl)cc3)C(O)(c3cc(F)c(Cl)cc3Cl)C2)cc1OC (configuration not stated)
inactive: OVCAR-5 ovarian 82.8% | OVCAR-4 ovarian 21.8% | SK-OV-3 ovarian 93.6% | HS 578T breast 22%
active: SR leukemia -35.1% | RPMI-8226 leukemia -74.8% | OVCAR-8 ovarian 5.4% | IGROV1 ovarian -50.6%

ClC1c2ccccc2CCc2ccccc21
inactive: SR leukemia 89.2% | RPMI-8226 leukemia 92% | OVCAR-8 ovarian 94.7% | OVCAR-5 ovarian 86.4% | OVCAR-4 ovarian 85.9% | SK-OV-3 ovarian 91.2% | IGROV1 ovarian 72.5% | OVCAR-3 ovarian 100% | NCI/ADR-RES ovarian 116%

COc1cc(NC(C)CCCN2C(=O)c3ccccc3C2=O)c2nc(C)ccc2c1OC (configuration not stated)
inactive: SR leukemia 36.7% | RPMI-8226 leukemia 70.1% | OVCAR-8 ovarian 88.2% | OVCAR-5 ovarian 100% | OVCAR-4 ovarian 69.4% | SK-OV-3 ovarian 106% | IGROV1 ovarian 129% | HS 578T breast 113% | NCI/ADR-RES ovarian 83.3%

Nc1nc(Cl)cc(NCCCCNc2cc(Cl)nc(N)n2)n1
inactive: SR leukemia 98.9% | RPMI-8226 leukemia 96.4% | OVCAR-8 ovarian 99.5% | OVCAR-5 ovarian 94.9% | OVCAR-4 ovarian 104% | SK-OV-3 ovarian 113% | HS 578T breast 126%
active: IGROV1 ovarian -19.9%

O=C1C(SCCO)=C(SCCO)C(=O)N1c1ccc(-c2ccccc2)cc1
inactive: OVCAR-5 ovarian 102% | OVCAR-4 ovarian 10.3% | SK-OV-3 ovarian 106% | NCI/ADR-RES ovarian 104%
active: SR leukemia -47.6% | RPMI-8226 leukemia -14% | OVCAR-8 ovarian 3.35% | OVCAR-3 ovarian -92% | HS 578T breast -50.7%

COC(=O)c1oc2c(C(=O)/C=C/c3ccc(OC)cc3)c(OCCN3CCOCC3)ccc2c1C
inactive: OVCAR-5 ovarian 29.8% | OVCAR-4 ovarian 16% | SK-OV-3 ovarian 17.9%
active: SR leukemia -28% | RPMI-8226 leukemia -50.7% | OVCAR-8 ovarian -37.6% | IGROV1 ovarian -4.01% | HS 578T breast -15.1% | NCI/ADR-RES ovarian 9.24%

O=C(O)c1cc2ccccc2cc1Nc1ccccc1
inactive: SR leukemia 97.8% | RPMI-8226 leukemia 78.4% | OVCAR-8 ovarian 100% | OVCAR-5 ovarian 90.8% | OVCAR-4 ovarian 97.5% | SK-OV-3 ovarian 106% | OVCAR-3 ovarian 108% | HS 578T breast 121% | NCI/ADR-RES ovarian 93%

Nc1ccc(S(=O)(=O)Nc2cc(I)cc(I)c2)cc1
inactive: SR leukemia 15.8% | RPMI-8226 leukemia 97.5% | OVCAR-8 ovarian 107% | OVCAR-5 ovarian 86.5% | OVCAR-4 ovarian 99% | SK-OV-3 ovarian 117% | IGROV1 ovarian 104% | HS 578T breast 117% | NCI/ADR-RES ovarian 97.5%

C[C@H]1C=C(C[C@@H](O)CCCCCCCCCC[C@@H](O)[C@H]2CCC(=O)O2)C(=O)O1
inactive: SR leukemia 114% | RPMI-8226 leukemia 79.9% | OVCAR-8 ovarian 96.7% | OVCAR-5 ovarian 91.7% | OVCAR-4 ovarian 97.6% | SK-OV-3 ovarian 110% | HS 578T breast 128% | NCI/ADR-RES ovarian 99.6%
active: IGROV1 ovarian -23.5%

CCCCN(CCCC)c1ccc(C(=N)c2ccc(N(C)C)cc2)cc1
active: SR leukemia -44.4% | RPMI-8226 leukemia -43.3% | OVCAR-8 ovarian -15.4% | OVCAR-5 ovarian -2.12% | OVCAR-4 ovarian 7.13% | SK-OV-3 ovarian -7.53% | OVCAR-3 ovarian -74.3% | HS 578T breast -68.9% | NCI/ADR-RES ovarian -47.4%

COc1ccc(C2=NN(C(=O)COc3ccc(Cl)cc3)C(O)(c3cc(F)c(Cl)cc3Cl)C2)cc1 (configuration not stated)
inactive: SR leukemia 17% | RPMI-8226 leukemia 80.9% | OVCAR-8 ovarian 91% | OVCAR-5 ovarian 96.6% | OVCAR-4 ovarian 98.8% | SK-OV-3 ovarian 94.6% | IGROV1 ovarian 60.4% | HS 578T breast 102% | NCI/ADR-RES ovarian 99%

CCC1S/C(=N\N=C(/C)c2cc3ccccc3o2)N(c2ccccc2)C1=O (configuration not stated)
inactive: SR leukemia 15% | RPMI-8226 leukemia 65.4% | OVCAR-8 ovarian 105% | OVCAR-5 ovarian 106% | OVCAR-4 ovarian 95.1% | SK-OV-3 ovarian 116% | HS 578T breast 98.7% | NCI/ADR-RES ovarian 89%
active: IGROV1 ovarian -12.9%

S=c1n(CNc2ccc(Cl)nn2)nc(-c2cc(Cl)cc(Cl)c2Cl)n1/N=C/c1ccc(Cl)cc1
inactive: SR leukemia 32.5% | RPMI-8226 leukemia 61.2% | OVCAR-8 ovarian 114% | OVCAR-5 ovarian 100% | OVCAR-4 ovarian 87.5% | SK-OV-3 ovarian 107% | IGROV1 ovarian 76.2% | HS 578T breast 108% | NCI/ADR-RES ovarian 87.4%

Cc1cn([C@]2(CF)O[C@H](CO)C2C)c(=O)[nH]c1=O (some centres not stated)
active: IGROV1 ovarian -29.1%
inactive: SR leukemia 181% | RPMI-8226 leukemia 150% | OVCAR-8 ovarian 110% | OVCAR-5 ovarian 94.5% | OVCAR-4 ovarian 113% | SK-OV-3 ovarian 122% | HS 578T breast 110% | NCI/ADR-RES ovarian 113%

COc1ccc2c(c1)/C(=C/c1c(-c3cc(OC)c(OC)c(OC)c3Br)nc3sccn13)C(=O)N2
inactive: SR leukemia 95.1% | RPMI-8226 leukemia 85.9% | OVCAR-8 ovarian 99.6% | OVCAR-5 ovarian 105% | OVCAR-4 ovarian 100% | SK-OV-3 ovarian 96.6% | IGROV1 ovarian 45.7% | HS 578T breast 83.2% | NCI/ADR-RES ovarian 92.2%

CC(C)(C)NCC(O)COc1c(Br)c(Br)c(Br)c2c1OC(C)(C)C2 (configuration not stated)
active: SR leukemia -61.6% | RPMI-8226 leukemia -72.8% | OVCAR-8 ovarian -54.8% | OVCAR-5 ovarian -73.2% | IGROV1 ovarian -84.2% | HS 578T breast -64.8% | NCI/ADR-RES ovarian -15.9%
inactive: OVCAR-4 ovarian 15.3% | SK-OV-3 ovarian 92.1%

O=C(NC(=S)Nc1ccc(Cl)cc1)c1ccccc1
inactive: SR leukemia 67.9% | RPMI-8226 leukemia 95.3% | OVCAR-8 ovarian 102% | OVCAR-5 ovarian 84.8% | OVCAR-4 ovarian 85.6% | SK-OV-3 ovarian 115% | OVCAR-3 ovarian 125% | HS 578T breast 127% | NCI/ADR-RES ovarian 104%

Cc1cn(C2CC(N=[N+]=[N-])C(COP(=O)(O)OP(=O)(O)OP(=O)(O)O)O2)c(=O)[nH]c1=O (configuration not stated)
inactive: SR leukemia 24.3% | RPMI-8226 leukemia 60.7% | OVCAR-8 ovarian 120% | OVCAR-5 ovarian 93% | OVCAR-4 ovarian 108% | SK-OV-3 ovarian 104% | IGROV1 ovarian 75.5% | HS 578T breast 133% | NCI/ADR-RES ovarian 111%

COc1cccc(C2CC(c3cc(OC)c(OC)c(OC)c3)=NN2)c1 (configuration not stated)
inactive: RPMI-8226 leukemia 56.9% | OVCAR-8 ovarian 92.9% | OVCAR-5 ovarian 98.8% | OVCAR-4 ovarian 85.5% | SK-OV-3 ovarian 89.9% | IGROV1 ovarian 99.4% | HS 578T breast 111% | NCI/ADR-RES ovarian 63.4%
active: SR leukemia 9.95%

O=C(N/N=C1\SCC(=O)N1c1ccccc1)c1cc(-c2cc3ccccc3o2)nn1-c1ccccc1
inactive: SR leukemia 107% | RPMI-8226 leukemia 66.4% | OVCAR-8 ovarian 107% | OVCAR-5 ovarian 112% | OVCAR-4 ovarian 110% | SK-OV-3 ovarian 116% | IGROV1 ovarian 98.9% | HS 578T breast 109% | NCI/ADR-RES ovarian 108%

Nc1nc(Cl)cc(NCc2ccc(CNc3cc(Cl)nc(N)n3)cc2)n1
inactive: SR leukemia 139% | RPMI-8226 leukemia 103% | OVCAR-8 ovarian 89.6% | OVCAR-5 ovarian 82.5% | OVCAR-4 ovarian 59.7% | SK-OV-3 ovarian 92.5% | NCI/ADR-RES ovarian 103%
active: IGROV1 ovarian -31%

COc1cc(-c2nc3sc(C)cn3c2/C=C2\C(=O)Nc3ccccc32)c(Br)c(OC)c1OC
active: SR leukemia 3.87% | IGROV1 ovarian -11.8%
inactive: RPMI-8226 leukemia 28.6% | OVCAR-8 ovarian 65% | OVCAR-5 ovarian 81.6% | OVCAR-4 ovarian 54.4% | SK-OV-3 ovarian 31.2% | HS 578T breast 15.7% | NCI/ADR-RES ovarian 22.9%

Cn1c2ccccc2c2ssc(=S)c21
inactive: SR leukemia 103% | RPMI-8226 leukemia 124% | OVCAR-8 ovarian 102% | OVCAR-5 ovarian 99.7% | OVCAR-4 ovarian 89.5% | SK-OV-3 ovarian 119% | HS 578T breast 70.3% | NCI/ADR-RES ovarian 86.8%
active: IGROV1 ovarian -26.5%
